The record followed here is ChEMBL document CHEMBL1961873, “Compounds: GSK PKIS; Assays: Nanosyn kinase panel” (2012).

For assay [1], the target named is Tyrosine-protein kinase Fyn (Homo sapiens) (UniProt P06241). The conditions noted are these: at 1 µM.
The target of assay [2] is Tyrosine-protein kinase HCK (Homo sapiens) (UniProt P08631). The settings on record: at 0.1 µM.
For assay [3] the target is unchanged. The conditions noted are these: at 1 µM.
Assay [4] has as its target Insulin-like growth factor 1 receptor (Homo sapiens) (UniProt P08069). The settings on record: at 0.1 µM.
For assay [5] the target is unchanged. The settings on record: at 1 µM.
Assay [6] addresses Insulin receptor (Homo sapiens) (UniProt P06213). The settings on record: at 0.1 µM.
Assay [7] shares this target. The conditions noted are these: at 1 µM.
Assay [8] concerns the target Insulin receptor-related protein (Homo sapiens) (UniProt P14616). The conditions noted are these: at 0.1 µM.
Assay [9] shares this target. The settings on record: at 1 µM.
Assay [10] concerns the target T1, Tyrosine-protein kinase ITK/TSK (Homo sapiens) (UniProt Q08881).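 Further: mean percent inhibition of ITK from the GSK PKIS screen.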
T1 sequence (whole entry): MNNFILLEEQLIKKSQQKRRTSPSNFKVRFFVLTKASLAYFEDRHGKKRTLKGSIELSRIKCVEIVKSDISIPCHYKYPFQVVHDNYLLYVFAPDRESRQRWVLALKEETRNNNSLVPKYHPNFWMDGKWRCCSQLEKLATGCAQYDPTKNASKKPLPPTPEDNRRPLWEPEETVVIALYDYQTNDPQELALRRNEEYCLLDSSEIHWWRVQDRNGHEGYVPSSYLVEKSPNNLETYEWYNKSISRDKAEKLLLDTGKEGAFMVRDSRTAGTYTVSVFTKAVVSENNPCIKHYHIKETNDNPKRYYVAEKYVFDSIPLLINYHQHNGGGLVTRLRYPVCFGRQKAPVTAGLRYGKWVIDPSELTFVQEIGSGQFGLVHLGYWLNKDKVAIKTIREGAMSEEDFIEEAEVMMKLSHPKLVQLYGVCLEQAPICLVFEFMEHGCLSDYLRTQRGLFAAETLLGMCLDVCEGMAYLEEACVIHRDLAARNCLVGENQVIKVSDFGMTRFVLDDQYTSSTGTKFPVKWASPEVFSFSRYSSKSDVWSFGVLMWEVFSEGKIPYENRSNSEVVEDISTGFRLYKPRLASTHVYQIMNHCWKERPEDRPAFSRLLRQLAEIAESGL
The settings on record: at 0.1 µM.

Sequence of Insulin-like growth factor 1 receptor (Homo sapiens) (P08069 31-736 limits assumed): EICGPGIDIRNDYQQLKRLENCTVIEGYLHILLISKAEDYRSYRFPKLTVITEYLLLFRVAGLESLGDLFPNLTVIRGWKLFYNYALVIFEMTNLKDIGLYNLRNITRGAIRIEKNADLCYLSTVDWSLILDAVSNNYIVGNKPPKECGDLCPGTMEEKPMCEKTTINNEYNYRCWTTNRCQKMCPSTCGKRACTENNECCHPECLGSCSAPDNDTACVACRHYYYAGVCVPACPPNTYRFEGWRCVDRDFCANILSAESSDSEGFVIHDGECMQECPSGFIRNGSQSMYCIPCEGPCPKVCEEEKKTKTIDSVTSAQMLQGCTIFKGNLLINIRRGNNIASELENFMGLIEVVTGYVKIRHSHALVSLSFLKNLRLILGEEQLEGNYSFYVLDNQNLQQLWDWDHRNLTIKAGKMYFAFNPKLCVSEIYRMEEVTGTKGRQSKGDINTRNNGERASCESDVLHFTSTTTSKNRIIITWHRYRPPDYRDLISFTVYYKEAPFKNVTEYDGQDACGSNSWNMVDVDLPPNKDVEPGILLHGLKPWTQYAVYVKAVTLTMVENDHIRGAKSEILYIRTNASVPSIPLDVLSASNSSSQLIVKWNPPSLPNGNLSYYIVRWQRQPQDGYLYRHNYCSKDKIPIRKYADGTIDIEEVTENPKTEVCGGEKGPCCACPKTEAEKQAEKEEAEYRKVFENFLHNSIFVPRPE
Sequence of Insulin-like growth factor 1 receptor (Homo sapiens) (P08069 741-1367 limits assumed): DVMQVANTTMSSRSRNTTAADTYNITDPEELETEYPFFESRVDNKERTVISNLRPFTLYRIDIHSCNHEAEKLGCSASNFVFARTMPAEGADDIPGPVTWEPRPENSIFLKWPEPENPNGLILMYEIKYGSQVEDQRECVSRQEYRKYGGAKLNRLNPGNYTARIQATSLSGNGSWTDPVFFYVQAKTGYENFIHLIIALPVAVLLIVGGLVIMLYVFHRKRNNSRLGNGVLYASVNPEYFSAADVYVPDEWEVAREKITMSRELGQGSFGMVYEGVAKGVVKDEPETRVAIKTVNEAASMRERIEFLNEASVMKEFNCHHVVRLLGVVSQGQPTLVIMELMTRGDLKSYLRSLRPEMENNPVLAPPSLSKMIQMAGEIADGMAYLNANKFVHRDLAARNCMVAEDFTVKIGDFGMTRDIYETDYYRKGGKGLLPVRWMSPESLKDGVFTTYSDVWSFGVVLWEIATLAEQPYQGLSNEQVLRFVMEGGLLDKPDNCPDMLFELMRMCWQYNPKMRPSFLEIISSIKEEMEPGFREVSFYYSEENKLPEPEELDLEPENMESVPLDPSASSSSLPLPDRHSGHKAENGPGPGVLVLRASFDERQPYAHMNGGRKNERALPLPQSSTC
Sequence of Insulin receptor-related protein (Homo sapiens) (P14616 27-742 limits assumed): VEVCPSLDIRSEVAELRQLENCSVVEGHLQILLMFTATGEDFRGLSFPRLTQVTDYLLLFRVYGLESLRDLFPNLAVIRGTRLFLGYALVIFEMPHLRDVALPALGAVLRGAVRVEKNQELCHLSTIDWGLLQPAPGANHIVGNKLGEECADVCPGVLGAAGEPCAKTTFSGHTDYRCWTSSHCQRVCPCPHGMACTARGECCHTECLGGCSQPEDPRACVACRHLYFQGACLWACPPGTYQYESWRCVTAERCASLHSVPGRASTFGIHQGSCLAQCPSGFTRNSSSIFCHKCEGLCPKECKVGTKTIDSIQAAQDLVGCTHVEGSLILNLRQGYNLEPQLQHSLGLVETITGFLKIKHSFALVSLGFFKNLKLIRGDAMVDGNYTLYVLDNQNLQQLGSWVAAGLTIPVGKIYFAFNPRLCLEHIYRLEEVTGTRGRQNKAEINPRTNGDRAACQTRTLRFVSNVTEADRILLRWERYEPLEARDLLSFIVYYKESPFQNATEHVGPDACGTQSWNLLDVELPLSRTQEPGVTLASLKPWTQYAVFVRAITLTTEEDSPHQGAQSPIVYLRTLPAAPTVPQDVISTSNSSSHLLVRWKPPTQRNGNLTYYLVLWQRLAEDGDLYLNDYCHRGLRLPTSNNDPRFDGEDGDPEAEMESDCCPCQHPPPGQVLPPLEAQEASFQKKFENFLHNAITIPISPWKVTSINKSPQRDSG
Sequence of Insulin receptor-related protein (Homo sapiens) (P14616 747-1297 limits assumed): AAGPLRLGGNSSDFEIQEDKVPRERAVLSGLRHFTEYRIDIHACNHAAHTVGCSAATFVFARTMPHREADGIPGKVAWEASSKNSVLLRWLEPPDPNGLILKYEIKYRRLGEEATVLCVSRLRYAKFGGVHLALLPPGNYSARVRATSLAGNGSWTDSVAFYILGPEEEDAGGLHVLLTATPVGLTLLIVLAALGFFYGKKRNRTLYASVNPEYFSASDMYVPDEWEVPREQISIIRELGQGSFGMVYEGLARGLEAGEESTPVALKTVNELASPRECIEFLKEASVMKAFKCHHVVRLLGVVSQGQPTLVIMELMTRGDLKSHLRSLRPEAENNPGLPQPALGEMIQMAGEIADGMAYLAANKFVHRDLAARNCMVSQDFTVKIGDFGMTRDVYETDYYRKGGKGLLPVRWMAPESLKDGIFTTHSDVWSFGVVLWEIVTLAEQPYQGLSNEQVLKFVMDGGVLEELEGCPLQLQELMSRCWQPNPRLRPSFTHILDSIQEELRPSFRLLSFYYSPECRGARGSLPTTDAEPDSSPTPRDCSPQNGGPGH
Sequence of Tyrosine-protein kinase Fyn (Homo sapiens) (P06241 2-537 limits assumed): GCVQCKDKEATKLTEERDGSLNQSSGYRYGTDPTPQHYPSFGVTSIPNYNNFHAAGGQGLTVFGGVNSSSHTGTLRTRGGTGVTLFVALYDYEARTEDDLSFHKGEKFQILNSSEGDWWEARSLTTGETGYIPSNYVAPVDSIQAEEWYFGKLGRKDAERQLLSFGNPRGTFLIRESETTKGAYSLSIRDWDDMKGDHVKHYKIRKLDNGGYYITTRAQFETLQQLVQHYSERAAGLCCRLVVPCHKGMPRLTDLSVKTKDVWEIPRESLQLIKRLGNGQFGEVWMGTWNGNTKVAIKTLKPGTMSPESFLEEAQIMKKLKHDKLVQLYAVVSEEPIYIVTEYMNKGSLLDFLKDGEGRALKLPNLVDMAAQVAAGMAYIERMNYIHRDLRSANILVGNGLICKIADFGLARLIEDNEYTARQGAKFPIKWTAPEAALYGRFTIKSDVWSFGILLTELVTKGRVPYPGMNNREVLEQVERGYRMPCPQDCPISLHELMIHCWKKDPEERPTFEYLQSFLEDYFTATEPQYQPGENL
Sequence of Insulin receptor (Homo sapiens) (P06213 28-758 limits assumed): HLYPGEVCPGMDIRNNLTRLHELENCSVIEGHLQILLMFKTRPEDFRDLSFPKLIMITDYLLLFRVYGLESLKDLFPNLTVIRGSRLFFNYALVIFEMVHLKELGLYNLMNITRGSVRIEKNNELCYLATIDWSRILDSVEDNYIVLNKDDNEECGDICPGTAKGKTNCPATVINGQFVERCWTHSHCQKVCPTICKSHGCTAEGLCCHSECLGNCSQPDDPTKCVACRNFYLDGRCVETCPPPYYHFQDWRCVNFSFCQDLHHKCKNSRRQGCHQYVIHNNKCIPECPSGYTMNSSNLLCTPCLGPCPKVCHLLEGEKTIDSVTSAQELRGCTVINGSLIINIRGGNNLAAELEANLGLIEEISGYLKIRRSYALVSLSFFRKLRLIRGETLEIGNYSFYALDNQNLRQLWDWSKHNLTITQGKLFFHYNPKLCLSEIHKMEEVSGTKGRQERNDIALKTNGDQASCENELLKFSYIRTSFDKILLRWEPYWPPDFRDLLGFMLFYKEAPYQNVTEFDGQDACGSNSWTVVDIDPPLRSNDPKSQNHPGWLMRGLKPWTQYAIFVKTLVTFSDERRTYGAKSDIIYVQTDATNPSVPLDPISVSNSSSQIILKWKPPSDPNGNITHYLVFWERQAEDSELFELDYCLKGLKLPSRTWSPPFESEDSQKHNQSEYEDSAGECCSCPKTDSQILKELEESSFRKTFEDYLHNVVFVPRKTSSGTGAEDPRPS
Sequence of Insulin receptor (Homo sapiens) (P06213 763-1382 limits assumed): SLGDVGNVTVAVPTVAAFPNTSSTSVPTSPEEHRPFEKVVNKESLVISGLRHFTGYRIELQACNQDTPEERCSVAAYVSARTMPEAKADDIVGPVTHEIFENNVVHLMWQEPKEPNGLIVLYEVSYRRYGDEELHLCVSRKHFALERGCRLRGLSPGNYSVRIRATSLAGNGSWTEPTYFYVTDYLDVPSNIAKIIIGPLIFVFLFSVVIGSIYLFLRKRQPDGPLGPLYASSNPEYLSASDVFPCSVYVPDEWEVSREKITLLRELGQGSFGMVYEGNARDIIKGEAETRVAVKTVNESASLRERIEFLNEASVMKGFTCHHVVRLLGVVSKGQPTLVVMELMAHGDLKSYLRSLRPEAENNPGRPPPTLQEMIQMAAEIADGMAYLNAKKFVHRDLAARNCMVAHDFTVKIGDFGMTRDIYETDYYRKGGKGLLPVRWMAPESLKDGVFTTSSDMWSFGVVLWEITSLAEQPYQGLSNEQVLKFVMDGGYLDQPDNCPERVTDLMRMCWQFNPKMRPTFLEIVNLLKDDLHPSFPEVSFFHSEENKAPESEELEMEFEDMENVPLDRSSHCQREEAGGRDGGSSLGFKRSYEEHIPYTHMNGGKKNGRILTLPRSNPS
Sequence of Tyrosine-protein kinase HCK (Homo sapiens) (P08631 2-526 limits assumed): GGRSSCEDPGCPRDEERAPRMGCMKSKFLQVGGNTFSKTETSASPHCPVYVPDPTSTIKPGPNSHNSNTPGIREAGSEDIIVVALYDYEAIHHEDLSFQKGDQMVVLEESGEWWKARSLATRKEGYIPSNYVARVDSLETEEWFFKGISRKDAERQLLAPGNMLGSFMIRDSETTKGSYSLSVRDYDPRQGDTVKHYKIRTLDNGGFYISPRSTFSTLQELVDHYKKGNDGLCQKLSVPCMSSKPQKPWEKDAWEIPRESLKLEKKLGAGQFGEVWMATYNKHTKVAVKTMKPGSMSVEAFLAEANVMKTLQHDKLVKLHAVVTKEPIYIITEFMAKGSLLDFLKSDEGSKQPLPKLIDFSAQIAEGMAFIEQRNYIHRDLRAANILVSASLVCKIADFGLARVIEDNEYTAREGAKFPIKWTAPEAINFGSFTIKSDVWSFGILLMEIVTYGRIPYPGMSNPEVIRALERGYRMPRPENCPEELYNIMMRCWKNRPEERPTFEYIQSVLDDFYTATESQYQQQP

On to `c1ccc(Oc2ccc(Nc3ncc(-c4ccccc4)o3)cc2)cc1`, for which the inhibition in [1] came out at 2.97%; in [2], 3.85%; in assay [3], 5.01%; in assay [4], 1.77%; in assay [5], 2.01%; in [6], 4.11%. The inhibition was 2.94% in [7], -1.75% in assay [8], 1.99% in assay [9] and 0.89% in [10].
For `CN(c1ccc(NC(=O)Nc2c(Cl)cccc2Cl)cc1)c1ccnc(Nc2cccc(CS(C)(=O)=O)c2)n1`, the inhibition is 12.4% in assay [1]; 22.5% in assay [2]; 48.9% in assay [3]; 5.47% in assay [4]; 4.63% in [5]; 1.49% in [6]. The inhibition in assay [7] was 3.45%; in assay [8], 2.73%; in assay [9], 4.71%; in [10] it was 54.1%.
Regarding `NS(=O)(=O)c1ccc(N/N=C2\C(=O)Nc3ccc(C(=O)NCCCn4ccnc4)cc32)cc1`, the inhibition in [1] came out at 19.2%; in assay [2], 5.3%; in [3], 17.8%; in [4] it was 2.13%; in assay [5] it was 3.17%; in assay [6] it was 6.3%. In addition, the inhibition in [7] amounted to 6.66%; in assay [8], 2.1%; in [9], 3.71%; in assay [10], 1.19%.
As for `FC(F)(F)c1cccc(Nc2nccc(-c3cnn4nc(-c5ccccc5)ccc34)n2)c1`, the inhibition in [1] was 7.18%; in assay [2], 1.72%; in assay [3], 6.11%; in assay [4], -1.86%; in assay [5], -1.43%; in [6], -2.61%. For the same compound, the inhibition in assay [7] was 1.45%; in assay [8], 0.93%; in assay [9], 0.27%; in assay [10], -0.41%.
With `O=C(NCC1CC1)c1ccc(-c2cccc(C(=O)NC3CC3)c2)cc1`, the inhibition is 2.23% in [1]; 2.5% in assay [2]; 7.59% in [3]; 2.46% in [4]; 4.73% in assay [5]; 1.73% in assay [6]. In addition, the inhibition was determined as 3.95% in assay [7], 1.19% in assay [8], 2.93% in [9] and 1.15% in assay [10].
Regarding `Fc1ccc(-c2c(-c3ccncc3)nc3n2CCS3)cc1`, the inhibition in assay [1] was 0.5%; in assay [2], 2.36%; in assay [3], 4.87%; in [4], -4.27%; in [5] it was -5.03%; in assay [6], 5.99%. Also, the inhibition is 6.13% in assay [7], 0.59% in assay [8], 0.48% in assay [9] and -2.9% in assay [10].
Regarding `N#Cc1ccc(Oc2nccc(-c3c(-c4ccc(F)cc4)ncn3C3CCNCC3)n2)cc1`, the inhibition is 3.01% in assay [1]; 5.66% in assay [2]; 5.1% in assay [3]; -0.43% in assay [4]; 0.96% in assay [5]; 3.29% in assay [6]. The inhibition is 3.86% in assay [7], 3.14% in assay [8], 4.24% in [9] and -0.47% in [10].
As for `CS(=O)(=O)CCNCc1cc(-c2cc3c(Nc4ccc(OCc5cccc(F)c5)c(Cl)c4)ncnc3s2)cs1`, the inhibition turned out to be 2.71% in assay [1]; 6.52% in assay [2]; 7.87% in [3]; 5.7% in assay [4]; 4.5% in [5]; 11.5% in assay [6]. In addition, the inhibition in [7] was found to be 4.74%; in assay [8], 1.69%; in assay [9], 2.82%; in assay [10] it was 1.89%.
On to `COc1cccc(/C=N/Nc2ncnc3c2cnn3-c2cccc(OC)c2)c1`, for which the inhibition was 7.98% in [1]; 4.96% in assay [2]; 6.95% in [3]; 2.01% in assay [4]; 1.32% in [5]; 6.27% in [6]. In addition, the inhibition in [7] amounted to 3.35%; in assay [8] it was 1.18%; in assay [9] it was 1.31%; in assay [10], 0.35%.
On to `C[C@@H](Oc1cc(-n2cnc3ccc(OC4CCN(C)CC4)cc32)sc1C(N)=O)c1ccccc1Cl`, for which the inhibition was -4.42% in assay [1]; 6.15% in assay [2]; 13% in assay [3]; -9.14% in assay [4]; 0.05% in assay [5]; 10.4% in [6]. The inhibition is -1.99% in [7], 2.49% in assay [8], 3.03% in assay [9] and -2.4% in assay [10].
With `c1ccc(-c2n[nH]cc2-c2ccnc(-c3ccc(OCCN4CCOCC4)cc3)c2)nc1`, the inhibition was 4.24% in [1]; 1.69% in [2]; 4.55% in assay [3]; -2.45% in assay [4]; -2.14% in assay [5]; -2.85% in [6]. Moreover, the inhibition in [7] was -1.85%; in assay [8], -0.78%; in assay [9] it was -0.34%; in assay [10], 5.52%.
Turning to `COc1ccc2cc(-c3c(-c4ccncc4)nc(-c4ccc(S(C)(=O)=O)cc4C)n3C)ccc2c1`, the inhibition in [1] was 7.37%; in assay [2], 5.89%; in assay [3], 13.1%; in assay [4], 4.23%; in [5], 3.79%; in assay [6] it was 7.46%. Moreover, the inhibition in assay [7] was found to be 5.18%; in assay [8], 2.39%; in assay [9], 2.25%; in assay [10], 1.82%.
As to `C[C@@H](Oc1cc(-n2cnc3ccc(OCC4CCN(C)CC4)cc32)sc1C(N)=O)c1ccccc1Cl`, the inhibition in assay [1] was 15.3%; in [2], 8.11%; in [3] it was 29.6%; in assay [4], 6.33%; in assay [5], 7.27%; in assay [6], 6.64%. Moreover, the inhibition was 8.87% in assay [7], 2.3% in assay [8], 3.31% in [9] and 2.76% in assay [10].
As for `O=C(Nc1n[nH]c2cc(-c3cc(F)ccc3F)ccc12)C1CC1`, the inhibition in assay [1] came to 6.73%; in [2], 7.73%; in assay [3] it was 8.12%; in assay [4], 0.54%; in [5], 2.05%; in assay [6], 7.13%. For the same compound, the inhibition in assay [7] turned out to be 4.97%; in assay [8] it was 1.56%; in assay [9], 0.94%; in [10] it was 2.16%.
As to `CN(C)CCCNc1nccc(-c2c(-c3ccc(F)cc3)nn3cc(C(F)(F)F)ccc23)n1`, the inhibition was 0.28% in assay [1]; 3.12% in assay [2]; 7.89% in assay [3]; -7.12% in [4]; -5.52% in assay [5]; 0.53% in assay [6]. Moreover, the inhibition in assay [7] was -0.49%; in assay [8] it was 2.55%; in assay [9], 0.73%; in assay [10], -2.44%.
Consider `COc1cc(Nc2ncc3c(C)nc(-c4cccc(C(F)(F)F)c4)n3n2)cc(OC)c1OC`, for which the inhibition in [1] worked out at 39.7%; in assay [2] it was 6.2%; in [3], 22.6%; in assay [4], 2.62%; in assay [5], 5.74%; in assay [6], 5.92%. In addition, the inhibition in [7] is 8.95%; in assay [8] it was 1.64%; in [9], 3.39%; in [10], 2.02%.
In the case of `CCS(=O)(=O)c1ccc(OC)c(Nc2ncc(-c3cccc(-c4ccccc4F)c3)o2)c1`, the inhibition in [1] stood at 85.6%; in assay [2], 16.9%; in assay [3], 64.4%; in assay [4], 2.3%; in [5], 3.39%; in assay [6], 2.01%. In addition, the inhibition in [7] was 1.9%; in assay [8], -1.45%; in assay [9] it was -0.35%; in [10], 0.42%.
With `Nc1nccc(-c2c(-c3ccc(F)cc3)ncn2C2CCC(O)CC2)n1` (stereo not given), the inhibition was 6.58% in assay [1]; 1.96% in assay [2]; 12.7% in assay [3]; -1.46% in assay [4]; -1.17% in [5]; 0.89% in [6]. In addition, the inhibition is -0.36% in assay [7], -0.97% in assay [8], -2.71% in [9] and -0.36% in assay [10].
On to `O=C(Nc1n[nH]c2nc(-c3ccc(O)cc3)c(Br)cc12)C1CC1`, for which the inhibition in [1] came out at 14.5%; in assay [2], 12.2%; in [3] it was 28.4%; in [4] it was 5.22%; in [5], 5.83%; in [6] it was 7.55%. Further, the inhibition in assay [7] is 6.22%; in [8], 1.99%; in assay [9], 1.59%; in [10], 2.89%.
